Inconclusive results are not listed. Active and inactive are the calls of the source. The call rests on the fitted dose curve; in most records, active means well fitted curve in the direction sought with a large enough effect in the repeat runs; inconclusive means weak or mixed curves; inactive means no such curve, though single readings can be large; an effect the other way counts as inactive or inconclusive.
Columns and labels:
[1] = A CellTox Green Cytotoxicity Assay to monitor cytotoxicity in HEK293 cells - 40 hour (AID 1224871); further: nearly all actives have a fitted effect of over 45% in size; further: potency means the concentration at half of the fitted maximal effect
How it was run: (§1)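 Read-out: fluorescence of a cell-impermeant cyanine dye staining DNA of dead cells, proportional to cytotoxicity. HEK293, 600 cells/well with reagent, compound (23 nL DMSO) added after 5 h; reads at 0, 8, 16, 24, 32, 40 h.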

[2] = qHTS RealTime-Glo MT Cell Viability Assay in HEK293 cells - 16 hour (AID 1224872); further: nearly all actives have a fitted effect of over 50% in size; further: potency means the concentration at half of the fitted maximal effect
How it was run: (§2)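 Luminescence generated by NanoLuc from substrate produced by living HEK293 cells served as the viability signal. Each value reflects the reading at its stated time point during continuous 40 h compound exposure at 37 C.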

[3] = qHTS RealTime-Glo MT Cell Viability Assay in HepG2 cells - 8 hour (AID 1224873); further: nearly all actives have a fitted effect of over 55% in size; further: potency means the concentration at half of the fitted maximal effect
How it was run: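 HepG2 cells mixed with RealTime-Glo MT reagents (NanoLuc plus cell-permeant prosubstrate) were seeded at 600 cells/well, incubated 5 h at 37 C/5% CO2, then pinned with compounds in DMSO; nonlytic luminescence tracked viability during 40 h treatment.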

[4] = qHTS RealTime-Glo MT Cell Viability Assay in HEK293 cells - 40 hour (AID 1224874); settings: RealTime-Glo luminescence; max response: hits give low values; further: potency means the concentration at half of the fitted maximal effect; nearly all actives have a fitted effect of over 50% in size
How it was run: (§3)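 Luminescence readout at each listed time point; HEK293, 600 cells/well, RealTime-Glo MT reagent added with cells; compounds pinned (23 nL in DMSO) after 5 h at 37 C; continuous culture at 37 C.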

[5] = A CellTox Green Cytotoxicity Assay to monitor cytotoxicity in HEK293 cells - 24 hour (AID 1224875); further: nearly all actives have a fitted effect of over 45% in size; further: potency means the concentration at half of the fitted maximal effect
How it was run: as §1

[6] = A CellTox Green Cytotoxicity Assay to monitor cytotoxicity in HepG2 cells - 16 hour (AID 1224876); further: nearly all actives have a fitted effect of over 45% in size; further: potency means the concentration at half of the fitted maximal effect
How it was run: (§4)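 HepG2, 600 cells/well premixed w/ CellTox Green; 5 h settle, 37 C/5% CO2; pintool cpd add (DMSO); 37 C, 40 h; fluorescence read at 0, 8, 16, 24, 32, 40 h.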

[7] = qHTS RealTime-Glo MT Cell Viability Assay in HepG2 cells - 32 hour (AID 1224877); further: nearly all actives have a fitted effect of over 55% in size; further: potency means the concentration at half of the fitted maximal effect
How it was run: (§5)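 Tox21 10K library screened in qHTS format on HepG2 cells carrying RealTime-Glo reagents. Compounds were added after a 5 h preincubation, and the luminescent signal from continuous culture was measured repeatedly during 40 h treatment.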

[8] = A CellTox Green Cytotoxicity Assay to monitor cytotoxicity in HepG2 cells - 24 hour (AID 1224878); further: nearly all actives have a fitted effect of over 45% in size; further: potency means the concentration at half of the fitted maximal effect
How it was run: as §4

[9] = A CellTox Green Cytotoxicity Assay to monitor cytotoxicity in HepG2 cells - 40 hour (AID 1224879); further: nearly all actives have a fitted effect of over 40% in size; further: potency means the concentration at half of the fitted maximal effect
How it was run: as §4

[10] = A CellTox Green Cytotoxicity Assay to monitor cytotoxicity in HEK293 cells - 32 hour (AID 1224881); further: nearly all actives have a fitted effect of over 40% in size; further: potency means the concentration at half of the fitted maximal effect
How it was run: as §1

[11] = A CellTox Green Cytotoxicity Assay to monitor cytotoxicity in HepG2 cells - 0 hour (AID 1224882); further: nearly all actives have a fitted effect of over 35% in size
How it was run: as §4

[12] = A CellTox Green Cytotoxicity Assay to monitor cytotoxicity in HepG2 cells - 32 hour (AID 1224883); further: nearly all actives have a fitted effect of over 50% in size; further: potency means the concentration at half of the fitted maximal effect
How it was run: as §4

[13] = qHTS RealTime-Glo MT Cell Viability Assay in HepG2 cells - 16 hour (AID 1224885); further: nearly all actives have a fitted effect of over 50% in size; further: potency means the concentration at half of the fitted maximal effect
How it was run: as §5

[14] = qHTS RealTime-Glo MT Cell Viability Assay in HEK293 cells - 24 hour (AID 1224886); further: nearly all actives have a fitted effect of over 50% in size; further: potency means the concentration at half of the fitted maximal effect
How it was run: as §2

[15] = qHTS RealTime-Glo MT Cell Viability Assay in HEK293 cells - 8 hour (AID 1224887); further: nearly all actives have a fitted effect of over 50% in size; further: potency means the concentration at half of the fitted maximal effect
How it was run: as §3

[16] = A CellTox Green Cytotoxicity Assay to monitor cytotoxicity in HEK293 cells - 16 hour (AID 1224888); further: nearly all actives have a fitted effect of over 35% in size; further: potency means the concentration at half of the fitted maximal effect
How it was run: as §1

[17] = qHTS RealTime-Glo MT Cell Viability Assay in HepG2 cells - 0 hour (AID 1224889); further: nearly all actives have a fitted effect of over 50% in size
How it was run: as §5

[18] = A CellTox Green Cytotoxicity Assay to monitor cytotoxicity in HepG2 cells - 8 hour (AID 1224890); further: nearly all actives have a fitted effect of over 45% in size; further: potency means the concentration at half of the fitted maximal effect
How it was run: as §4

[19] = A CellTox Green Cytotoxicity Assay to monitor cytotoxicity in HEK293 cells - 8 hour (AID 1224884); further: nearly all actives have a fitted effect of over 35% in size; further: potency means the concentration at half of the fitted maximal effect
How it was run: as §1

[20] = qHTS RealTime-Glo MT Cell Viability Assay in HEK293 cells - 0 hour (AID 1224880)
How it was run: as §3

Measured: Potency

CCCCCCCCCCCCCC[P+](CCCC)(CCCC)CCCC (tested in a mixture with another compound)
active: [1] 15.6 µM | [2] 8.76 µM | [3] 19.6 µM | [4] 0.349 µM | [5] 17.5 µM | [6] 19.6 µM | [7] 19.6 µM | [8] 15.6 µM | [9] 13.9 µM | [10] 15.6 µM | [12] 15.6 µM | [13] 19.6 µM | [14] 1.96 µM | [15] 15.6 µM | [16] 17.5 µM | [18] 22 µM
inactive: [11] | [17]

CCc1cc(Cc2cc(CC)c(N)c(CC)c2)cc(CC)c1N
active: [2] 24.5 µM | [4] 27.5 µM | [14] 27.5 µM | [15] 27.5 µM
not listed: [9] | [12] | [19] | [20]
inactive: all other assays above

C[C@@H](NCCCc1cccc(C(F)(F)F)c1)c1cccc2ccccc12
active: [1] 23.9 µM | [2] 23.9 µM | [3] 23.9 µM | [4] 23.9 µM | [5] 23.9 µM | [6] 19 µM | [8] 16.9 µM | [9] 15.1 µM | [10] 23.9 µM | [12] 15.1 µM | [13] 21.3 µM | [14] 23.9 µM | [15] 23.9 µM | [16] 23.9 µM | [18] 21.3 µM
inactive: [11]

CCCCCCCC[P+](CCCCCCCC)(CCCCCCCC)CCCCCCCC
active: [1] 6.87 µM | [2] 4.87 µM | [3] 17.3 µM | [4] 0.194 µM | [5] 4.87 µM | [6] 12.2 µM | [7] 12.2 µM | [8] 9.71 µM | [9] 10.9 µM | [10] 4.87 µM | [12] 10.9 µM | [19] 10.9 µM | [14] 1.73 µM | [15] 6.13 µM | [16] 10.9 µM | [18] 17.3 µM
inactive: [11]

C=CC(=O)OCC(CO)(COCC(COC(=O)C=C)(COC(=O)C=C)COC(=O)C=C)COC(=O)C=C
inactive: [20] | [11] | [19] | [17] | [18]
active: [1] 27.2 µM | [2] 3.05 µM | [3] 3.42 µM | [4] 2.42 µM | [5] 54.3 µM | [7] 3.84 µM | [8] 48.4 µM | [9] 15.3 µM | [10] 43.1 µM | [12] 21.6 µM | [13] 5.43 µM

ON=C1CCCC1
active: [2] 22.6 µM | [14] 22.6 µM
not listed: [4] | [13] | [15]
inactive: all other assays above

O=C1c2ccccc2Cc2ccccc21
not listed: [4] | [19]
inactive: all other assays above

Nc1ccccc1O
not listed: [4] | [14] | [15]
inactive: all other assays above

O=C(O)c1ccc(Cl)c(Cl)c1
not listed: [4]
inactive: all other assays above

CCCCCCCCNC(C)C(O)c1ccc(SC(C)C)cc1 (stereo not given)
inactive: [11]
active: [1] 16.9 µM | [2] 10.7 µM | [3] 21.3 µM | [5] 16.9 µM | [6] 16.9 µM | [8] 16.9 µM | [9] 15.1 µM | [10] 16.9 µM | [12] 16.9 µM | [19] 21.3 µM | [14] 9.52 µM | [15] 10.7 µM | [16] 19 µM | [18] 21.3 µM

[Cl][Au]([Cl])[Cl]
inactive: [20] | [11] | [19] | [17]
active: [1] 21.9 µM | [2] 4.9 µM | [3] 49 µM | [5] 21.9 µM | [6] 21.9 µM | [8] 13.8 µM | [9] 7.76 µM | [10] 19.5 µM | [12] 11 µM | [13] 15.5 µM | [14] 3.89 µM | [16] 49 µM

Reference: PubChem BioAssay (Tox21)
